# Source: PubChem (Broad Institute)
# The list is not random: actives were taken first. Their share in the collection is about 1.8%.
# F508del corr = CFTR F508del correction in bronchial cells | CFBE cells, YFP halide quenching; stimulated with forskolin plus potentiator P3; % fluorescence drop versus neutral controls | activity (quench increase), % at 7.58 µM | hit rate 0.36% among 350,000 | AID 720511;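 active means mean added fluorescence quench of at least 8% versus neutral control, with both replicates also reaching 8%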;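 further: cells transiently co-express mutant CFTR-F508del with the halide-sensitive YFP; corrector assay measuring rescue of mutant channel to the surface after 24 h compound exposure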
# LGR2 inh = Drosophila LGR2 receptor signaling inhibition. hit rate 0.35% among 380,000. HEK293 LGR2, CRE-luciferase, bursicon-stimulated, 4 h. inhibition, % at 9.99 µM. AID 720647;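 active means drop in luminescence signal, shown as inhibition above about 50% in the replicate tests, limit read from the data, passing the limit was not always enough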;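 further: agonist challenge used bursicon conditioned medium at about half maximal strength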
# PAX8 reporter = PAX8 transcriptional activity inhibition; RMG-I TPO-luciferase reporter, SteadyGlo, 24 h; inhibition, % at 12.6 µM; hit rate 1.2% among 360,000; AID 652154;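 active means mean replicate inhibition at least 60% with every replicate also reaching 60%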;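 further: luciferase light reporting Pax8 driven TPO promoter activity; plate controls were median of neutral control wells for no effect and mitoxantrone controls for full effect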
# EWS-Fli block = EWS/Fli transcriptional activity inhibition; A673 NR0B1-luciferase reporter, viability-normalised; inhibition, % at 12.6 µM; hit rate 0.67% among 350,000;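 active means mean inhibition of at least 50% after viability correction, with every replicate also passing that limit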;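 further: firefly luciferase signal divided by Alamar Blue viability fluorescence both relative to DMSO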
# DNA binding = small molecule DNA binding by fluorescence polarization; shares compounds with EWS-Fli block; salmon sperm DNA acridine orange fluorescence polarization; AC35, µM (highest dose often 68 µM), for the others: at the highest dose activity change, negative = DNA binding; hit rate 2% among 640; AID 720586;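 active means fitted curve reaches a 35% signal fall AC35 below twice the sample's top valid tested dose, actives reach about 48 µM in these data; inactive means the rest, including activity in the rising direction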;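 further: lower polarization ratio signals compound binding to DNA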
# The depositor's hits bear a star; ? = inconclusive; . = no result shown; ! = a repeat was not active.
SMILES,F508del corr,LGR2 inh,PAX8 reporter,EWS-Fli block,DNA binding
Cc1nn(-c2ccccc2)c(Cl)c1C(=O)NC1CCCCC1,-2,-2,3,-7,.
Cc1ccc(C(=O)O/N=C(\N)c2ccccn2)cc1,-1,101*,105*,52*,3%
Cc1cc(C(=O)Nc2ccc3c(c2)C(=O)N(C)[C@@H]2CC[C@@H](CC(=O)NCc4ccc(-c5ccccc5)cc4)O[C@H]2CO3)no1,.,14,39,66*,-10%
COc1ccc(C2=Nn3c(nnc3-c3ccccc3OC)SC2)cc1OCC1CC1,5,35,78*,62*,-14%
Cc1cc(C(=O)Nc2cccc3c2O[C@@H](CN(C)Cc2ccccc2)[C@@H](C)CN([C@H](C)CO)C3=O)n(C)n1,-1,-12,-6,1,.
COc1ccc(CNC(=O)N2[C@H]3CC[C@@H]2C=C(c2ccc(F)cc2OCc2ccccc2)C3)cc1OC,2,19,26,-35,.
CCn1cc(CNC(=O)c2ccc(Cl)c([N+](=O)[O-])c2)c(C)n1,0,2,9,21,.
CC(=Cc1ccccc1)C(=O)c1ccccc1,3,2,-5,-6,.
COc1cccc(S(=O)(=O)N(C)C[C@H]2OCc3cnnn3CCCC(=O)N([C@@H](C)CO)C[C@H]2C)c1,-5,13,-17,60*!,-12%
CC(C)(C)c1ccc(Oc2ccc(NC(=O)c3ccccc3C(=O)O)cn2)cc1,2,4,14,63*,2%
COc1cc(OC)cc(-c2cc3nc(C)c(CCC(=O)NCc4ccccc4)c(C)n3n2)c1,0,-12,18,57*,-9%
C[C@@H]1CN([C@H](C)CO)C(=O)c2cc(N(C)C)ccc2O[C@H]1CN(C)Cc1ccc(C(=O)Nc2ccccc2N)cc1,2,8,4,65*,6%
CCOC(=O)C1=CN(CC)S(=O)(=O)NC1c1ccc(C(F)(F)F)cc1 (configuration not stated),2,-5,0,8,.
Cc1nn(Cc2ccccc2Cl)c2sc(C(=O)Nc3ccccc3N3CCOCC3)cc12,5,1,43,50*,-12%
C/C=C/c1ccc(C2[C@@H]3CN(C(=O)Cc4ccccc4)C[C@H]2N3)cc1 (some centres not stated),-2,1,-5,55*!,-2%
Fc1ccccc1NC(=S)NCc1ccc(Cl)cc1,1,-11,4,-6,.
Cc1csc(NC(=O)CCc2c(C)nc3cc(-c4ccc(Cl)cc4)nn3c2C)n1,0,-74,11,56*,-8%
COc1ccc(N2CCN(C(=O)CCS(=O)(=O)c3ccc4c(c3)NC(=O)C(C)S4)CC2)cc1 (configuration not stated),0,8,29,-3,.
Cc1ccc(N=Nc2ccc(O)c3ncccc23)cc1,.,.,9,41,.
CCC1C(=O)NCCN1C(=O)c1cccc(OC2CCN(S(=O)(=O)N(C)C)CC2)c1 (configuration not stated),0,-5,-12,.,.
CCOC(=O)c1ccc(CN2Cc3ccccc3C2=O)cc1,0,5,-24,0,.
COc1cccc(NC(=O)COC(=O)CCS(=O)(=O)c2ccc(C)cc2)c1,-2,-4,3,2,.
C[C@H]1CN([C@@H](C)CO)S(=O)(=O)c2ccc(Br)cc2O[C@@H]1CN(C)C(=O)C1CCOCC1,2,-10,7,2,.
Cc1ccc(/C=C2\SC(=S)N(CCCC(=O)NNC(=O)c3ccccc3O)C2=O)cc1,0,1,64*,82*,9%
C/C=C/c1ccc([C@@H]2[C@H](CO)N(C(=O)c3cnccn3)C23CN(C(=O)CC)C3)cc1,4,-1,.,-5,.
SMILES,F508del corr,LGR2 inh,PAX8 reporter,EWS-Fli block,DNA binding
O=C1C=C(Nc2ccccc2O)c2ccccc2C1=O,-5,-2,.,-2,.
COc1cccc(CNC(=O)[C@@H]2CCCN2C(=O)[C@@H]2CCCN2)c1,0,-7,-3,6,.
COc1ccc(NC(=O)N(C)[C@H]2C[C@H]3c4[nH]c5ccccc5c4CCN3C(=O)[C@H]2CO)cc1,-2,-16,-8,53*,-5%
COc1ccc(/C=C2\CC/C(=C\c3ccc(OC)c(OC)c3)C2=O)cc1OC,-1,-4,9,-23,.
CC(C)CC(NC(=O)c1cccs1)c1nnc(SCc2ccc(Cl)c(Cl)c2)n1C (configuration not stated),.,10,14,76*,-21%
COc1ccc2cc(C(N)=O)/c(=N\NC(=O)c3ccccc3)oc2c1,1,?,10,71*,-16%
S=c1[nH]nc(-c2cc(-c3ccccc3)n[nH]2)n1/N=C/C(Br)=C/c1ccccc1,-7,1,45,75*,0%
CC1=C(C(=O)N(C(C)C)C(C)C)CC(CC(=O)NC2CCCC2)C(=O)N1CCCN1CCCC1=O (configuration not stated),2,3,7,-2,.
Oc1ccc2ccccc2c1CN1CCCC1,2,39,26,12,.
O=C(NC(=O)c1ccccc1)Nc1ccccc1,3,37,-7,56*,-13%
C[C@@H]1CCCCO[C@@H](CN(C)Cc2ccc(C(F)(F)F)cc2)[C@H](C)CN([C@@H](C)CO)C(=O)c2cc(NC(=O)Nc3ccccc3)ccc2O1,-3,3,?,3,.
COc1ccc(Nc2oc(COc3ccccc3OC)nc2C#N)cc1,0,.,24,54*,9%
O=C(NC(=S)Nc1ccc(Cl)cc1)c1ccccc1,2,-41,-196,-89,.
CCCN(C(=O)CCSc1ccc(F)cc1)c1c(N)n(Cc2ccccc2)c(=O)[nH]c1=O,-2,10,12,-1,.
COc1ccc(S(=O)(=O)c2ccccc2)cc1NC(=O)c1c(F)cccc1F,-2,-18,0,13,.
CNC[C@H]1Oc2c(NC(=O)Nc3ccc(OC)cc3)cccc2C(=O)N([C@@H](C)CO)C[C@@H]1C,2,9,-33,-5,.
O=C1C(=O)N(Cc2cccs2)c2ccccc21,-1,16,15,65*,-9%
C[C@H](CO)N1C[C@H](C)[C@H](CN(C)Cc2ccc(C(=O)Nc3ccccc3N)cc2)Oc2ccc(N(C)C)cc2C1=O,1,-18,76*,65*,3%
C/C=C/c1ccc2c(c1)O[C@H](CN(C)C(=O)Nc1cc(F)ccc1F)[C@@H](C)CN([C@H](C)CO)S2(=O)=O,-3,4,.,24,.
COC(=O)C[C@@H]1CC[C@@H]2[C@H](COc3ccc(NC(=O)c4ccc(C(F)(F)F)cc4)cc3C(=O)N2C)O1,11*,24,16,78*,-8%
C[C@@H]1CCCCO[C@@H](CN(C)C(=O)Nc2ccc(C(F)(F)F)cc2)[C@@H](C)CN([C@H](C)CO)C(=O)c2cc(NC(=O)Nc3ccc(F)cc3)ccc2O1,4,16,.,6,.
Nc1ccc2c(c1)OC1(CCCC1)O2,0,15,31,68*,-5%
